From PubChem BioAssay
VDR inhibitor: vitamin D3 receptor (human) inhibition; Potency, µM, for the others: max response, negative = inhibition, hits mostly inhibitors; hit rate 0.93% among 400,000; VDR-SRC2-3 peptide fluorescence polarization, 2 h; P11473; note: % is set by controls: 0 for no effect and ±100 for the full control effect
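The screen uses fluorescence polarization to detect compounds that interfere with recruitment of the SRC2-3 coactivator peptide to VDR; plates are read after 2 h at room temperature.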
HP1b chromo inh: blocks HP1-beta chromodomain binding to methylated histone tails; P83916; AlphaScreen HP1-beta / biotin-H3K9me3 peptide binding; Potency, µM (highest dose often 114 µM), for the others: at the highest dose activity change, negative = inhibition, usual class: inhibitors; hit rate 0.56% among 390,000; AID 540317; note: nearly all actives have a fitted effect of over 70% in size
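AlphaScreen: HP1-beta (50 nM) preformed 30 min with biotin-H3(1-18)K9me3 peptide (50 nM) in PBS pH 7.4, 0.01% Tween-20. Compound added for 30 min at RT, then streptavidin donor/nickel chelate acceptor beads (10 ug/mL) for 30 min.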
JMJD2A Tudor inh: inhibitors of human JMJD2A Tudor domain; hit rate 4.4% among 390,000; O75164; Potency, µM (titrated, usually from 114 µM), for inactives: at the highest dose activity change, negative = inhibition, actives largely listed as inhibitors; AlphaScreen JMJD2A-Tudor / H3K4me3 peptide binding; note: % is set by controls: 0 for no effect and ±100 for the full control effect; nearly all actives have a fitted effect of over 50% in size
Target sequence (O75164 whole entry, looked up, the tested form may be a part): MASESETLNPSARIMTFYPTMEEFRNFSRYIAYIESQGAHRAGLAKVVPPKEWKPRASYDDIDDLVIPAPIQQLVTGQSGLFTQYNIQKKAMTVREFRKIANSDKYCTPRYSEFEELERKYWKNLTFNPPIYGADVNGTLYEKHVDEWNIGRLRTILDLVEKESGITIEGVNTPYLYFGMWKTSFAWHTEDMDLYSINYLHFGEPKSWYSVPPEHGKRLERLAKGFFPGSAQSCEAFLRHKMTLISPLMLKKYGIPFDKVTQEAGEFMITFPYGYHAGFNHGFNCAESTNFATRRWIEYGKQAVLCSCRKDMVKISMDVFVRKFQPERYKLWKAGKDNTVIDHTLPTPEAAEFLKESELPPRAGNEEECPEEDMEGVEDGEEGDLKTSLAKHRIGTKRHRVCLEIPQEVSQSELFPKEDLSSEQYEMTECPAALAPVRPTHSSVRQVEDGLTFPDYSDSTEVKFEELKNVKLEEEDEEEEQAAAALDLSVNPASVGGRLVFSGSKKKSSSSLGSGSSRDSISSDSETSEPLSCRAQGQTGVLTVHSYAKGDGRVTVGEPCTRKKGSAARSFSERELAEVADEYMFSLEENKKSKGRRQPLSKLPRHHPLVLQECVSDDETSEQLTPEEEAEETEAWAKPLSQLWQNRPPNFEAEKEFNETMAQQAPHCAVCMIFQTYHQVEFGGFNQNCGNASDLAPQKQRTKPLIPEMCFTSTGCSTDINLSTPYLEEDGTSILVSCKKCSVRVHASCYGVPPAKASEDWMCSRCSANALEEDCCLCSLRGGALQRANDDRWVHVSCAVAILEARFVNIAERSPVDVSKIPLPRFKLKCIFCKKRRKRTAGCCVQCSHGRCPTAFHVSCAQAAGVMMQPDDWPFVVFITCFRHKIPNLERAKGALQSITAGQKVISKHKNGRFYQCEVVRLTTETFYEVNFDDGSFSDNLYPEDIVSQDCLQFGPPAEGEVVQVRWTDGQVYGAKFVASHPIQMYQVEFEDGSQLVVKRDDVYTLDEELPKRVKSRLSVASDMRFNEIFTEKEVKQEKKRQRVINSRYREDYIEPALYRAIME
BAZ2B inh: blocks human BAZ2B. hit rate 4.4% among 360,000. AlphaScreen BAZ2B-H3K14Ac peptide displacement. Potency, µM (series often up to 114 µM), without a hit: at the top dose activity change, negative = inhibition, actives largely listed as inhibitors. Q9UIF8. AID 504333; note: % is set by controls: 0 for no effect and ±100 for the full control effect; nearly all actives have a fitted effect of over 60% in size
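Inhibition is scored as reduced AlphaScreen emission. The BAZ2B/b-H3(5-23)K14Ac complex (50 nM each) in PBS pH 7.4, 0.01% Tween-20 meets compound (up to 110 uM) for 30 min at RT before bead addition.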
L3MBTL1 block: L3MBTL1 (human) inhibition; Q9Y468; AlphaScreen L3MBTL1–H3K9me1 peptide binding; hit rate 0.66% among 230,000; AID 485360; Potency, µM (highest dose often 57.1 µM), for the others: top-dose activity, negative = inhibition, actives largely listed as inhibitors; note: % is set by controls: 0 for no effect and ±100 for the full control effect; nearly all actives have a fitted effect of over 60% in size
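Read-out is AlphaScreen signal from streptavidin donor and nickel chelate acceptor beads (10 ug/mL final each) bridging L3MBTL1 (50 nM) and biotinylated K9-monomethylated H3(1-15) peptide (75 nM), after 30 min compound exposure at room temperature.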
PLK1 PBD inh: inhibitors of human PLK1 polo-box domain binding; P53350; Plk1 PBD binding of FITC phosphopeptide, fluorescence polarization; Potency, µM, for the others: max response, negative = inhibition, actives largely listed as inhibitors; hit rate 2.8% among 360,000; AID 720504; note: series mostly up to about 57 µM; % is set by controls: 0 for no effect and ±100 for the full control effect; nearly all actives have a fitted effect of over 65% in size
Active calls of the source: *; u = inconclusive; x = no result given; [ ] = remark or other dose. The list is not random: actives were taken first. Their share in the collection is about 6.9%. Calls come from the whole dose curve; as a rule, active = well fitted curve in the direction sought with a large enough effect; inconclusive = small, poorly fitted or top-dose-only effect, or another doubt; inactive = no such curve, though single readings can be large; an effect the other way counts as inactive or inconclusive. Potency is the fitted concentration of half-maximal effect.

SMILES | VDR inhibitor | HP1b chromo inh | JMJD2A Tudor inh | BAZ2B inh | L3MBTL1 block | PLK1 PBD inh
CCS(=O)(=O)N1CCN(CC(=O)NC2CCCCC2)CC1 | -3.4% | -9.7% | u | -22.0% | 2.0% | 21.2µM*
COCc1cn(CC(C)n2c(=O)c3ccccc3n2Cc2cc(C(C)C)no2)nn1 (stereo not drawn) | x | x | x | x | x | -1.7%
CCOc1ccc(NC(=O)N(CCN2CCOCC2)Cc2ccc3c(c2)CCCN3CC)cc1 | 11.3% | u | 56.2µM* | 44.7µM* | -21.8% | -0.1%
CCC(C)NC(=O)CSc1nnc(-c2ccc(C)cc2)c(-c2ccc(C)cc2)n1 (stereo not drawn) | 7.9% | 15.9% | -12.2% | -1.8% | x | x
CC1CCCN(CCCOc2ccccc2-c2ccccc2)C1 (stereo not drawn) | -2.3% | u | 1.12µM* | 39.8µM* | -2.4%[11.4 µM] | 1.2%
COC(=O)[C@@]1(Cc2ccccc2-c2ccco2)C=C[C@H](C)[C@@H](c2ccccc2)N1C(=O)C(F)(F)F | 44.7µM* | x | x | x | x | x
CCn1c(C(=O)OC)cc2c1ccn2-c1ccc(F)cc1 | u | u | 3.16µM* | 12.6µM* | -1.4% | 2.99µM*
COCCn1c(C)cc(O)c(C(c2ccccc2OC)N2CCN(c3ccccc3)CC2)c1=O (stereo not drawn) | -1.0% | 41.4%[57 µM] | -1.3% | 10.6% | x | x
COc1ccc2c(CC(=O)N3CCc4ccccc43)coc2c1 | -3.3% | 2.5% | -7.2% | -2.7% | x | -9.2%
O=C(O)CNS(=O)(=O)c1cccc2nsnc12 | -4.5% | 10.3% | 14.1µM* | -27.2% | x | -1.6%
COc1cc(OC)c(OC)cc1/C=C1\CCC/C(=C\c2cc(OC)c(OC)cc2OC)C1=O | -13.2% | 31.6µM* | 28.2µM* | 28.2µM* | x | 1.3%
CC(=O)c1cccc([N+](=O)[O-])c1 | -8.0% | 22.0% | -7.6% | 1.2% | -3.1% | -7.7%
CC(C)CC(=O)N1CCN(S(=O)(=O)c2ccccc2)CC1 | -9.9% | 26.7% | 4.2% | 0.9% | x | -1.0%
CCOC(=O)CSC1=C(C#N)C(=O)NC(c2ccc(OC)c(OC)c2)S1 (stereo not drawn) | u | u | 39.8µM* | 50.1µM* | 11.2% | 11.9µM*
CC(Oc1cccc(Cl)c1)C(=O)Nc1nc(-c2ccccn2)cs1 (stereo not drawn) | 2.5% | 50.7% | 50.1µM* | 56.2µM* | -11.0% | 18.9µM*
CC(C)N1C/C(=C/c2ccsc2)C(=O)/C(=C/c2ccsc2)C1 | 15.8µM* | -12.5% | u | 44.7µM* | -12.8% | -18.0%
Cc1nc2ccccc2n1CCc1nc2c3ccccc3nc(=S)n2[nH]1 | -11.7% | 15.2% | 63.1µM* | -3.3% | x | -1.6%
Nc1ccc2c(c1)OC1(CCCC1)O2 | 79.4µM* | -38.7% | 44.7µM* | 39.8µM* | -23.8% | -18.6%
COCC(C)Nc1ncnc2c1cnn2-c1cccc(Cl)c1 (stereo not drawn) | 8.0% | 25.8% | -5.8% | 2.5% | x | x
CC(C)NC(=O)c1ccc(Cn2c(=O)c3cccn3c3cccnc32)cc1 | -3.5% | 27.7% | 13.2% | -4.2% | x | x
Fc1ccc(NC(=S)Nc2ccc(Cl)cc2)cc1 | 4.7% | 22.4% | -4.9% | 2.1% | 11.7% | -24.8%
CC(C)CC(=O)NC1(C(F)(F)F)C(=O)Nc2c1c(=O)[nH]c(=O)n2-c1ccccc1 (stereo not drawn) | -10.6% | 81.5% | -1.0% | -1.1% | x | x
CC(=O)c1nc(N2C(=O)CC(Cc3ccccc3)C2=O)sc1C (stereo not drawn) | 10.0% | 33.0% | -4.2% | u | -2.2% | -5.3%
C=CCNC(=O)COC(=O)COc1ccc(Cl)cc1C | -8.6% | 13.1% | 0.6% | -4.1% | x | -8.8%
CC(C)(C)NC(=O)NC(=O)CSc1n[nH]c(-c2ccccc2Br)n1 | -16.5% | 3.0% | -11.7% | -10.0% | -0.8% | -10.7%
SMILES | VDR inhibitor | HP1b chromo inh | JMJD2A Tudor inh | BAZ2B inh | L3MBTL1 block | PLK1 PBD inh
CC(=O)Nc1ccc(S(=O)(=O)CC(=O)CS(=O)(=O)c2ccc(NC(C)=O)cc2)cc1 | x | x | x | x | x | -19.1%
CC(=O)Nc1ccc(C(=O)N2CCCCC2c2cc(C(=O)Nc3cccc(C#N)c3)no2)cc1 (stereo not drawn) | x | x | x | x | x | -6.3%
Cc1ccc2nc(Cl)c3nnnn3c2c1 | u | 49.4% | 0.7% | -4.2% | x | 15µM*
CC(C)NC(=O)c1sc(=S)n2c1[nH]c(=O)c1ccc(C(=O)NCCc3ccc(Cl)cc3)cc12 | -19.6% | -21.2%[57 µM] | 35.5µM* | -23.8% | x | 26.7µM*
NC(=O)NC(=O)CC1S/C(=N/N=C2/NC(=O)CS2)NC1=O (stereo not drawn) | -28.7% | 21.4% | 28.2µM* | 20µM* | -2.0% | -1.0%
CC(C)C[C@@H](CC(=O)N[C@@H](CCCN)CC(=O)N[C@@H]1CCNC[C@H]1C(=O)N[C@H](CC(=O)N[C@@H](CCC(=O)O)CC(=O)O)CC(C)C)NC(=O)[C@@H]1CCCC[C@H]1N | -1.2% | x | x | x | x | x
COCCCN1CN(S(=O)(=O)c2ccc(C)cc2C)c2nc3ccccc3nc21 | 0.2% | 31.4% | -9.4% | u | x | -16.1%
Cc1cccc(NC(=O)c2cc3c(=O)n(Cc4cccnc4)ccc3nc2C)c1 | 15.3% | 14.4% | -16.7% | -9.6% | x | x
COC(=O)CCN(C)CCC(=O)OC | -16.2% | 54.8% | 50.1µM* | 12.7% | 15.4% | -23.5%
CC(=O)Nc1nc(C)c(-c2csc(Nc3ccccn3)n2)s1 | 73.9% | 18.2% | -14.7% | u | -9.6% | -1.7%
O=C(O)c1cccc(N2C(=O)/C(=C/c3ccc(SCc4ccc(Cl)cc4)o3)SC2=S)c1 | -29.8% | -16.4% | 44.7µM* | 31.6µM* | 3.55µM* | u
Cc1[nH]c(=O)[nH]c(=O)c1S(=O)(=O)Nc1cccc(Cl)c1C | -12.4% | 24.5% | 0.7% | -0.8% | x | x
CCNc1ncc2nc(-c3ccc(Cl)cc3)c(=O)n(C3CC3)c2n1 | 5.8% | x | x | x | x | x
COC(=O)c1sccc1NC(=O)Nc1ccc(C)cc1 | 0.7% | 10.0% | -13.8% | 0.1% | x | -3.7%
CC(C)[C@H]1COCCS(=O)(=O)N1Cc1ccccc1-c1ccccc1 | u | 26.9% | u | x | -3.1% | 23.8µM*
CCN1CCN(C(c2cc(OC)c(OC)c(OC)c2)c2nnnn2C(C)C)CC1 (stereo not drawn) | 8.6% | 39.2% | -26.6% | 50.1µM* | x | -5.2%
